Measurements from PubChem BioAssay AID1508600 (Functional Genomics Laboratory (NCATS/FGL), 2020).
The campaign covered roughly 53,000 sequences. About 3,700 (7%) were called active. The full list was thinned out, with actives kept by preference. Unmarked numbers belong to inactive results.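 How the source made its calls: active means gene knockdowns whose robust z-score for IL-1 alpha signal is at least 2 or at most -2, so actives lie on both sides; inactive means the rest.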

Assay: Components of the Cytosolic LPS Sensing Pathway: Gene Identification via Genome-wide siRNA Screen;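 further: robust z of the log signal after scaling to non-targeting control siRNA wells of the plate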
Details: RAW264.7 macrophages, IL-1a HTRF, actives lie on both sides, screened at 100 nM (by protocol), cells primed 5 h with Pam3CSK4 first
Outline: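 Three distinct siRNAs per gene were tested singly at 100 nM in RAW264.7 macrophages. Following Pam3CSK4 priming and 24 hour LipidA transfection, IL-1a secretion was read by HTRF.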
GGAGUUGCCUCUGAAGACCTT against Ccm2l showed a z-score of 0.797.
For GCUGCUAUGAGAGAGUUUUTT against Serpind1, the z-score was 2.18 (active).
GAAAUGAGUCCUUGAAAAGTT against Olfr127 gave a z-score of -0.0661.
With GGUACAAUGAAAGUCUCACTT against Cnot6 the z-score was -0.0743.
With CGAGCUAUACGGAAAAAAATT against Efcab12 the z-score was -1.03.
Sequence GGAUUUCAAACACGUCUUUTT against Asic5 has a z-score of 0.222.
For GUCACUAUUAAGACACUUATT against Nudcd3, the z-score was 0.157.
For “CGGUUAACUGGAAAGUGCGTT against Tmem132e”, the z-score was 2.99 (active).
Sequence GGGUUAAACCACAUAUCCATT against Spata9 has a z-score of -1.06.
CCUGGAAUGUAUUUGUUAUTT against Nkain2 showed a z-score of 0.0256.
For GGAAGAAAUACUACAGCCATT against Ptpn12, the z-score was -0.733.
With UGAGUUGUUUCCAGCUAAATT against Uts2b the z-score was -0.506.
CCACAAGAUUGUUUCAGAATT against Lingo4 gave a z-score of 0.216.
In the case of GCACCUGGUGAAUUUUACCTT against Tmem106c, the z-score was -0.85.
“GCGGAACUGACUUUCCUGATT against Rhot2” gave a z-score of 0.443.
In the case of GCCGCUAGCAUGGUCUAUUTT against Apoa5, the z-score was 2.51 (active).
GGCAUUGGCAUUUUUAUAGTT against 9530056K15Rik gave a z-score of -0.879.
Sequence CCUACAGAGUACAGAUUAUTT against Atp6v0d1 has a z-score of -0.228.
Sequence GGACAUCUGGUUAUGAAUGTT against B3galt6 has a z-score of -0.111.
In the case of GGAGCUGUAUGACCAUGCCTT against Rab25, the z-score was -2.03 (active).
Sequence GCAGGAUUGCAUAUAUCGGTT against Cspg5 has a z-score of -0.672.
GGAUAAAUUUCAAGAUGUGTT against Naip5 gave a z-score of -0.552.
CCAGACUCCUCUUAGAAGGTT against Ankrd34c showed a z-score of 0.73.
For GCAGGAGGAUUAGUAAAUUTT against Ier2, the z-score was 0.966.
GGCCGUUAUUAAAUUCAUATT against Twsg1 gave a z-score of -0.609.
In the case of “GGCUUGGUGGGACAGAUAUTT against Ccdc51”, the z-score was -1.82.
With GCAAAUGCGACUUUACACATT against Top1 the z-score was 2.56 (active).
With GGACAUCAGUUGUCCUAGCTT against Ano6 the z-score was -0.285.
With GGCAACAGUGAAAGAUGAATT against Acnat2 the z-score was 0.0608.
Work on CGAAGCACAUAUCUUUGAUTT against Zfp41 yielded a z-score of 0.444.
With CGGACUCAGUCAUCAUUGCTT against Atf7 the z-score was -1.46.
With GCGUAUGUACCGAUGGCAGTT against Mocs2 the z-score was 0.871.
With GGUUCAAGGCAACACUGUGTT against Ankrd13d the z-score was -1.54.
With GGAAGUGGAAAAACUGGUGTT against Ddx1 the z-score was -1.21.
GCACAUCAACAUUGAUACUTT against Atp11c gave a z-score of -0.0521.
CCACUAAGUCCCAUGCUAGTT against Glycam1 gave a z-score of 0.188.
With GCGGAACUUUCAUUGCUGGTT against Rabggta the z-score was 1.85.
Work on GCAAUCAUUUCUUCAUCUATT against Olfr148 yielded a z-score of 0.255.
For GGAUGACCUCAUGCUUAUUTT against Prss37, the z-score was -2.31 (active).
In the case of GGCUCUAACUAUUAUGUGCTT against Psmc4, the z-score was -2.9 (active).
With GGACGUAGAAGUUUGGGAGTT against Nupl2 the z-score was 1.39.
CCUCAUUGGUUUGACCCAGTT against Hsd17b6 gave a z-score of 0.172.
In the case of GGGUGAGCAGUACAUUCAATT against Plekhg6, the z-score was 2.73 (active).
Sequence GGAAAAAAAAGUCUUCCUATT against Ttll6 has a z-score of -0.0777.
Sequence “GGGUUUGGACUGAUAUACUTT against Vrk2” has a z-score of -0.465.
For GGUGCUAAAAAUGAGCCUUTT against Urm1, the z-score was -1.66.
Sequence GGCCUUAAAAUACCUUUGATT against Srpx has a z-score of 1.12.
In the case of UUCUAAUUGUCACUUGGUGTT against Olfr1474, the z-score was -0.133.
GCCCAUUAUGAAACUGAAGTT against Nfatc3 showed a z-score of 1.45.
With GGUUCUUUUUGCCACAGCCTT against Miga2 the z-score was -2.31 (active).
Work on GGUCUACCAUGACACACGUTT against Prrg2 yielded a z-score of 0.519.
GGAAAUGUACAUCAUCAAGTT against Cnga2 showed a z-score of -1.24.
With GGAAAUCAGAGAAUACUUCTT against Mfsd14b the z-score was 2.04 (active).
Work on GGACACAGACACCAAACAATT against Kat2a yielded a z-score of -1.71.
In the case of CCUUAUGCAUGACUUGAGUTT against Exoc4, the z-score was -0.2.
In the case of GGGCUAUGUACCCUAUAAUTT against Eps8l1, the z-score was -1.37.
Work on GGUGACUGACAACCAGACATT against Dkkl1 yielded a z-score of -0.171.
For GCUAUUGCUCGCAUCAAUGTT against Prps1l1, the z-score was 0.989.
GGCGAAGGAGAAGAAUUAATT against Rhox5 gave a z-score of 0.352.
In the case of GGCCUACCACCUUCAGAAGTT against Rpl37, the z-score was 2.01 (active).
Work on GCUGUUUGACUACAUAAUCTT against Melk yielded a z-score of 0.275.
Sequence GGUUGUUAGAGAUUUGACCTT against Kctd12 has a z-score of -0.208.
Work on GGGAAACUCAAACUGAUUGTT against 9930104L06Rik yielded a z-score of 0.0417.
For GGUAACCAAAACAAUUCUGTT against Cog8, the z-score was -0.00241.
CGUGUAGCAAUGAGAUAUUTT against Trpc5 gave a z-score of 0.162.
For GGUACUCGAAUCUGACCUCTT against Nqo1, the z-score was 2.04 (active).
With GCGGAAAAAUUACUUUCUUTT against Tas2r107 the z-score was -2.
For GCCUGUGUAUUACUUUUUUTT against Sned1, the z-score was -0.786.
